Laboratory results from PubChem BioAssay AID1259397 (Fisher Drug Discovery Resource Center, 2018).
Several values for one entry are separate records, joined by “and”; a condition that tells them apart may be missing. Identical values can stand only once. Out of some 130,000 compounds screened, about 230 (0.18%) were called active.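 Rule for the calls: active = inhibition of cGAS enzyme activity at or above 60%; inactive = the rest.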 The sample as a whole holds a higher share of actives than the screen did. Some structures have more than one record in an assay (separate samples or runs), and their calls can disagree.

target: Cyclic GMP-AMP synthase (Mus musculus) (UniProt Q8C6L5); experiment: inhibitors of Mus musculus cyclic GMP-AMP synthase, initial high-throughput assay, cell-free, RapidFire MS (AID 1259397); details: recombinant mouse cGAS, cGAMP by RapidFire MS; at 12.5 µM; stronger effect = higher value;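 note: enzyme stimulated by 45 bp dsDNA with ATP and GTP substrates; cGAMP share of summed cGAMP plus half ATP and half GTP signals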
Sequence (Q8C6L5 whole entry, looked up): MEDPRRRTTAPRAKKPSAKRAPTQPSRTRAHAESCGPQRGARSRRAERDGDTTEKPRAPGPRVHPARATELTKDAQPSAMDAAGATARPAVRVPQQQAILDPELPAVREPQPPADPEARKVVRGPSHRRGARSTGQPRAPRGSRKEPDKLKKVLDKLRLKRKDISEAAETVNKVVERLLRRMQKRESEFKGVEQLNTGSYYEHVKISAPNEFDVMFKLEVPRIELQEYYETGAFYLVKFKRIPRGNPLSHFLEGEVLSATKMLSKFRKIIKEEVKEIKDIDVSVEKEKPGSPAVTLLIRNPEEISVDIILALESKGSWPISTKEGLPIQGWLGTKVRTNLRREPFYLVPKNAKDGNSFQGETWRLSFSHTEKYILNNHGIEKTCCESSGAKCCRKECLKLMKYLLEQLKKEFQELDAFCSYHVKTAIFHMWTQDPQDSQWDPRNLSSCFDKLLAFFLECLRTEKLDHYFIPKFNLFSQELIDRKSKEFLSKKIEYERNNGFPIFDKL

Structure (SMILES) | inhibition
C=CCSc1nc2ccccc2n1CCO | -7.69% (inactive)
CCCN(C(=O)c1ccc(-n2ccnc2)cc1)C1CCCC1 | -16.4% (inactive)
CCCOc1ccc(C(=O)NNC(=O)c2ccc[nH]c2=O)cc1 | 2.97% (inactive)
CCc1ccc2oc3c(c(=O)c2c1)C(c1cccc([N+](=O)[O-])c1)N(c1cc(C)on1)C3=O (stereo not given) | -10.5% (inactive)
CC(C)Cc1ccc(C(=O)c2cccs2)cc1 | 2.67% (inactive)
CC(C)c1ccc2c(c1)CCCN2C(=O)CSC1CCS(=O)(=O)C1 (stereo not given) | -7.34% (inactive)
CCn1nc(C(=O)NNC(=O)c2c(C)noc2C)c2ccccc2c1=O | -0.0832% (inactive)
CCN(Cc1ccccc1)C(=O)COC(=O)c1cccc(O)c1 | 5.18% (inactive)
CC(N)=C(C#N)C(=O)COC(=O)C12CC3CC(CC(Br)(C3)C1)C2 | -14% (inactive)
Cc1ccc(NC(=O)C(C)N2CCCC(C(F)(F)F)C2)cc1 (stereo not given) | -5.21% (inactive)
COc1cccc(N2C[C@@H]3C[C@@H](c4cccs4)N4CCC[C@@]34C2=O)c1 | -6.87% (inactive)
O=C1NC(=O)C(=Cc2ccc(C(=O)O)cc2)S1 | 35.6% (inactive)
Cc1cc(CN2CCN3C(=O)CNC(=O)C3C2)ccc1N1CCCC1 (stereo not given) | -4.4% (inactive)
C=CCN(CC=C)C(=O)CSc1nc2scc(-c3ccc(F)cc3)c2c(=O)n1C | 11.1% (inactive)
Cc1ccc(C(=O)N2CCCC(C(=O)NC3C4CCc5ccccc5C43)C2)cc1 (stereo not given) | -4.85% (inactive)
COC(=O)c1ccc(-c2nc(CN3CCN(C(=O)c4cccc(OC)c4)CC3)c(C)o2)cc1 | -3.22% (inactive)
Cc1ccc(C(=O)Nc2ccc(C(=O)NCC(N)=O)cc2)cc1Cl | -5.23% (inactive)
O=C(NCCC(F)(F)F)c1csc(N2CCN(Cc3ccccc3)C2=O)n1 | -6.72% (inactive)
CCC1(C)Cc2ccccc2-c2nc3[nH][nH]c(=S)n3c(=O)c21 (stereo not given) | 15% (inactive)
Cc1ccc(C(=O)NCC(NC(=O)c2ccc(C)nc2)C(C)C)cn1 (stereo not given) | 3.43% (inactive)
Cc1cn2c3c(=O)n(CCc4ccccc4)c(=O)n(C)c3nc2n1CCOCCO | -7.78% (inactive)
Cc1c(C(=O)NCc2cccc([N+](=O)[O-])c2)sc(=O)n1CCc1ccccc1 | -3.1% (inactive)
CC(=O)N(C)c1ccc(NC(=O)CNCCc2cccs2)cc1 | -11.1% (inactive)

Structure (SMILES) | inhibition
Oc1c(Cl)cc(Cl)c(Cl)c1Cc1c(O)c(Cl)cc(Cl)c1Cl | 92.7% (active) and 36.7% (inactive)
CC1C(=O)SC2(CCCCC2)N1c1ccc(Cl)cc1 (stereo not given) | -10.1% (inactive)
O=S(=O)(c1ccc(Oc2nc(C(F)(F)F)nc3ccccc23)cc1)N1CCOCC1 | -25.2% (inactive)
COc1cccc(N(CN2C(=O)c3ccccc3C2=O)C(C)=O)c1 | 22.9% (inactive)
C=Cc1c(C)c2[n-]c1=Cc1[n-]c(c(CC)c1C)C=c1[n-]c3c(c1C)C(O)=C(C(=O)O)C=3c1[n-]c(c(C)c1CCC(=O)O)C=2.[Cu] | 97.2% (active) and -3.92% (inactive)
O=C(CCOc1ccccc1)N1CC(c2ccncc2)C1 | -7.26% (inactive)
Cc1ccc(OCc2nc(C(=O)NC3CC(C)(C)NC(C)(C)C3)cs2)cc1 | -17.3% (inactive)
Cc1cc2nc3c(=O)[nH]c(=O)nc-3n(C[C@H](O)[C@H](O)[C@H](O)CO)c2cc1C | 87.9% (active)
Cc1cccc(NCCNC(=O)c2oc(Br)cc2C)n1 | -6.38% (inactive)
CC1(C(=O)NS(=O)(=O)c2cccc(OC(F)F)c2)CCN1C(=O)COc1ccc(Cl)cc1 (stereo not given) | -4.55% (inactive)
CC(C)CCN(CCC#N)Cc1ncc(Cl)n1C | -8.32% (inactive)
CS(=O)(=O)c1ccc(CN2CCN3C(C(=O)N4CCOCC4)=COC3=NC2=O)cc1 | 62.5% (active)
O=C(CC1CSc2nccc(=O)n21)Nc1ccc(Oc2ccccc2)cc1 (stereo not given) | -4.45% (inactive)
O=C1NC(=S)SC1=Cc1ccccc1F | 62.6% (active)
Cc1ccc(-c2nc(CCNC(=O)c3cccc(C)c3)cs2)cc1 | 5.19% (inactive)
CC(=O)Nc1ccc(Cl)c(C(=O)NC(CCn2ccnc2)c2ccccc2)c1 (stereo not given) | -10.1% (inactive)
O=C1N(CCCc2ccccc2)CCCC12CCN(c1cnccn1)C2 (stereo not given) | -11% (inactive)
O=C(O)CCCc1ccccc1 | 0.216% (inactive) and -7.46% (inactive) and -8.15% (inactive)
COCCn1c(-c2cc(OC)ccc2OC)csc1=Nc1ccc(OC)cc1 | -17.5% (inactive)
CCc1ccc(NC(=O)C(C)n2cc(C(F)(F)F)ccc2=O)cc1 (stereo not given) | -4.23% (inactive)
COCCCn1c(C)c(C)n2c3c(=O)n(CC(C)C)c(=O)n(C)c3nc12 | -5.91% (inactive)
CCCNc1nc2c(C)cccn2c(=O)c1C=C1SC(=S)N(CC(C)C)C1=O | -5.08% (inactive)
Cc1ccc(C)c(C=C2SC(N3CCOCC3)=NC2=O)c1 | -2.54% (inactive)

Structure (SMILES) | inhibition
FC(F)C(F)(F)C(F)(F)C(F)(F)CNCc1ccco1 | 6.11% (inactive)
CCOc1ccc(CNC(=O)Cc2sc(=S)[nH]c2C)cc1F | -6.57% (inactive)
CC(C(=O)N1CCCC1)N1CCOC(CN(C)C)C1 (stereo not given) | -1.48% (inactive)
N#Cc1cccc(CN2CCN3C(C(=O)NCCCc4ccccc4)=COC3=NC2=O)c1 | -8.68% (inactive)
CC(C)Nc1ncc(C(=O)N(Cc2ccco2)C(C)C(C)C)cn1 (stereo not given) | -1.04% (inactive)
O=C(Cn1ccc(=O)c2ccccc21)Nc1cc(Cl)ccc1C(=O)N1CCCC1 | -4.35% (inactive)
CC(C)C(NC(=O)c1ccco1)C(=O)N1CC(C)(C)C1(C)C (stereo not given) | -1.92% (inactive)
COc1ccccc1OCCCOc1ccc(Cl)cc1Cl | -12.4% (inactive)
CCCNC(=O)C1(C)CCCN(Cc2c(C)nn(-c3ccccc3)c2C)C1 (stereo not given) | -6.24% (inactive)
O=C(CSc1nnc(-c2ccco2)o1)NC1CC1 | -7.76% (inactive)
CSCc1ccc(C(=O)N2CCCC(C(=O)c3ccc4c(c3)OCO4)C2)o1 (stereo not given) | -4.82% (inactive)
O=C(CCc1nc2ccccc2s1)NC1CCN(Cc2ccccc2)C1 (stereo not given) | -1.33% (inactive)
NC(=O)c1cc(NC(=O)N2CCCCCC2c2ccco2)ccc1F (stereo not given) | -5.95% (inactive)
C#CC(CC)(CC)NC(=O)c1ccc(S(C)(=O)=O)cc1 | 1.64% (inactive)
COc1ccccc1/C=C/C=C1\N=C(c2ccc(C(C)(C)C)cc2)OC1=O | -5.55% (inactive)
CC(C)Oc1ccc(-c2cncn2C)cc1 | -19.6% (inactive)
O=C(O)CCCc1ccc(Br)s1 | 92.3% (active)
CC(=O)Nc1ccc(Cl)c(C(=O)N(C)CCc2nc3ccccc3[nH]2)c1 | -12.1% (inactive)
Cc1c(C)c(C)c(C(=O)C2CCN(C(=O)CC3NC(=O)NC3=O)CC2)c(C)c1C (stereo not given) | -1.46% (inactive)
COC(=O)Cn1nc([N+](=O)[O-])n(CC(=O)OC)c1=O | -9.81% (inactive)
CC(Cn1ccnc1)NS(=O)(=O)c1ccccc1 (stereo not given) | -2.43% (inactive)
O=C(Nc1ccccc1Cl)C(=O)N1CCC2(CC1)C(=O)Nc1ccccc12 | -33.1% (inactive)
O=C(C=Cc1ccsc1)N1CCN(S(=O)(=O)c2cc(F)ccc2F)CC1 | -8.87% (inactive)

Structure (SMILES) | inhibition
CC(C)(C)SCCNC(=O)CN(c1ccc(Cl)cc1Cl)S(=O)(=O)c1ccccc1 | -1.39% (inactive)
Cc1c(C(=O)NCc2cccs2)sc(=O)n1Cc1ccccc1C(F)(F)F | -4.53% (inactive)
N#Cc1ccc(F)c(COC(=O)c2cncc(Br)c2)c1 | 6.6% (inactive)
CC1(C(=O)NCc2ccc3c(c2)OCO3)CCN1CCc1ccccc1 (stereo not given) | -12.7% (inactive)
CC(C)(C)CN(CCO)Cc1ncc(C(C)(C)C)o1 | -4.58% (inactive)
O=C1COCc2ccc(-c3cccnc3)cc2N1CC1CC1 | -11.8% (inactive)
Cc1ccc(NC(=O)CN2Cc3ccccc3CC2C(N)=O)cc1 (stereo not given) | -6.79% (inactive)
CC(CC(=O)Nc1ccc(F)cc1)n1cncn1 (stereo not given) | -11% (inactive)
COc1ccccc1CCc1nnc(CCC(=O)NC(C)CCn2cccn2)o1 (stereo not given) | 2.62% (inactive)
O=C(CCn1cnc2ccccc2c1=O)Nc1cc2c(cc1Br)OCCO2 | -1.61% (inactive)
CN1CCN(c2ccc(NC(=O)c3cccs3)c(C(F)(F)F)c2)CC1 | -17.2% (inactive)
CN(Cc1ccc(Br)s1)C(=O)CSCc1ccc(C#N)cc1 | 7.87% (inactive)
Cc1cccc(Nc2ncccc2C(=O)NCc2ccccn2)c1C | 1.13% (inactive)
Cc1sc2ncn(CC(=O)c3ccc[nH]3)c(=O)c2c1C | 14.3% (inactive)
Cc1nc2c(cnn2C(C)C)c(C)c1CCC(=O)NC1CCCC1 | -7.8% (inactive)
CCn1ccnc1CN(C)C(=O)c1cc(COc2cccc3cnccc23)on1 | -1.51% (inactive) and -6.44% (inactive)
O=C(CCSCc1ccccn1)NCc1ccc(Br)s1 | 7.74% (inactive)
CC(C)Cn1c(CN(Cc2ccccc2)CC2CC2)cnc1S(C)(=O)=O | -12.5% (inactive)
CCN(Cc1ccncc1)C(=O)C1CCC(=O)N(Cc2ccccn2)C1 (stereo not given) | -3.05% (inactive)
CCCn1c(=O)c2c(nc3n2CCN3c2cc(C)ccc2C)n(C)c1=O | -2.17% (inactive)
COc1ccccc1-c1n[nH]c(=S)n1-c1ccc(C)cc1 | -2.19% (inactive)
